# From ChEMBL document CHEMBL3433997, “St. Jude Leishmania screening dataset” (2016)
# Biological target: Glucose transporter (Leishmania mexicana) (UniProt O61059)
# Assay: ST_JUDE_LEISH: Cytotoxicity at 2uM final concentration against transgenic Leishmania Mexicana promastigotes LmGT2 that are glucose transport deficient and complemented with the L. Mexicana glucose transporter 2. Activity is measured by DNA content using SYBR green in vitro
# Type: functional
row,SMILES,inhibition [%]
1,COc1cc(C(C)C)ccc1C1CCN(CCCCNC(=O)c2ccc(NC(=O)c3ccc(Cl)cc3)cc2)CC1,3.65
2,c1ccc(Nc2nc(-c3ccccn3)cs2)nc1,-2.43
3,Nc1nc2c(ncn2OC[C@H]2COP(=O)(O)CO2)c(=O)[nH]1,-1.54
4,COc1ccc(C=Cc2cc(=N)c3ccccc3[nH]2)cc1,0.89
5,Cc1ccccc1Nc1nc(NCCc2ccccc2)nc2ccccc12,18.3
6,CN1CCN(c2nsc3ccc(-c4ccc(NC(=O)Nc5cc(C(F)(F)F)ccc5F)cc4)cc23)CC1,2.12
7,CCN(CC)CCCCCNc1c2ccc(Cl)cc2nc2ccc(OC)cc12,1.52
8,CCCC1(NC[C@@H](O)[C@H](Cc2ccccc2)NC(=O)c2cc(NCC)cc(N3CCCCS3(=O)=O)c2)CCCCC1,4.36
9,Cc1nc2ccc(S(=O)(=O)Nc3ccc(C(=O)N[C@@H](CCC(=O)O)C(=O)O)cc3)cc2c(=O)[nH]1,0.45
10,Nc1nc(N)c2c(ccc3c2cnn3Cc2cccnc2)n1,38.1
11,Cc1ccc(-c2noc(COc3ccccc3C(=O)NC3CCCC3)n2)cc1,6.15
12,O=C(Nc1cccc(CN2CCCN(Cc3cccc(O)c3)CC2)c1)c1ccc2ccccc2c1,-2.82
13,COc1cc(Cl)c(C)cc1-n1cc(C(=O)c2cc(Br)ccc2O)cc(C#N)c1=O,0.03
14,COc1ccc(CCNCCCCCCNCCc2ccc(Cl)c(Cl)c2)cc1OC,3.76
15,O=C(c1ccc(-c2cccc(-c3nc4cc(C(F)(F)F)ccc4[nH]3)c2)cc1)N1CCCCC1CN1CCC(O)C1 (stereo not given),0.17
16,COc1ccc(CC(=O)NC(CCN2CCC3(CCc4ccccc43)CC2)c2ccc(Cl)c(Cl)c2)cc1 (stereo not given),-0.93
17,O=C(Nc1cccc(CN2CCN(Cc3cccc(O)c3)CC2)c1)c1ccc(Cl)c(Cl)c1,-1.62
18,CNCc1cccc2nc(-c3csc(Cc4cc(Cl)ccc4OCC(C)C)n3)[nH]c12,-0.08
19,NC(Cc1cccc(I)c1)C(=O)NCC1CCCO1 (stereo not given),0.96
20,CCc1cc2c3c(N)nc(N)nc3ccc2n1C(CC)CC,65.2

row,SMILES,inhibition [%]
1,Cc1cccc(C)c1/N=C1\NC(=S)N(c2cccc(Cl)c2)C12CCC(C(C)(C)C)CC2 (stereo not given),0.24
2,O=C(/C=C/c1ccc(F)cc1)NC1CCC(CCN2CCc3ccc(-n4cccn4)cc3CC2)CC1 (stereo not given),7.81
3,COc1cccc(OC)c1CN1CCC(N(C)CCCCCCCCCN2CCC(OC(=O)Nc3ccccc3-c3ccccc3)CC2)CC1,111
4,CCCCCN1CCC(NS(=O)(=O)c2cccc(C(=O)Nc3ccc(Cl)cc3)c2)CC1,2.4
5,COc1ccc(-c2nc(NC(=O)Cc3cccc(OC)c3)sc2C)cc1,3.16
6,CN(C)CCN(C)Cc1cccc(-c2cccc(NC(=O)c3cccc(C#N)c3)c2)c1,4.89
7,CCn1c(Sc2ccc(C#N)c([N+](=O)[O-])c2)nnc1-c1ccc(OC)cc1,2.61
8,CCCCNCC(O)COc1ccccc1-c1ccc(N/N=C/c2cccc3ccccc23)nn1 (stereo not given),1.78
9,Clc1ccc(CNc2nc(NCCc3c[nH]cn3)nc(N3CCCC4CCCCC43)n2)cc1 (stereo not given),3.89
10,CC(C)CCN1CCCN(Cc2cccc(NC(=O)c3cc4ccccc4s3)c2)CC1,2.29
11,CCOC(=O)c1c(C)n(-c2ccccc2)c2ccc(OC(=O)COc3ccc(Cl)cc3Cl)cc12,6.97
12,Cc1nc2nc(N)nc(N)c2c(C)c1Cc1cccs1,2.44
13,O=C(Nc1ccc(-c2cccc(-c3nc4cc(F)ccc4[nH]3)c2)cc1)c1ccncc1,12.9
14,O=C(Nc1cccc(-c2ccc(-c3nc4cc(C(F)(F)F)ccc4[nH]3)cc2)c1)c1c[nH]cn1,0.52
15,Oc1ccccc1CCNC1CCc2ccccc2C1 (stereo not given),6.05
16,Cc1cc(N)nc2ccc(-c3ccc(CCN)cc3)cc12,0.96
17,CC(Oc1ccc(NC(=O)c2cccs2)cc1)C(=O)c1ccc(Cl)cc1 (stereo not given),7.25
18,CC(C)N(Cc1ccccc1)C(=O)CN1C(=O)COc2ccc(S(=O)(=O)N3CCCCCC3)cc21,10.5
19,CN1CCC(C(=O)Nc2ccc(-c3ccc(-c4nc5cc(C(F)(F)F)ccc5[nH]4)s3)cc2)CC1,-0.16
20,CC(=O)N1N=C(c2ccccc2)Sc2c1nc(-c1ccc(Cl)cc1)n2C(C)=O,3.09
